{"source": "PubChem BioAssay AID2685", "about": "(National Center for Advancing Translational Sciences (NCATS), 2010)", "note": "The campaign covered roughly 320,000 compounds. About 2,100 (0.66%) were called active. Roughly 53% stayed inconclusive and do not appear here. Calls follow the shape of the dose curve; as a rule, active = well fitted inhibition curve with a large enough effect in the signal ratio, with a control signal flat (not every such curve was filed as active); inconclusive = small, poorly fitted or top-dose-only effect, or effect the other way, or a change in a side signal; inactive = flat fitted curve, though single readings scatter; the % refers to the signal ratio. For the sample, actives were picked, then their nearest neighbours and some compounds at random. Potency is read from the fitted curve at half-maximal effect.", "data": [{"assay": "qHTS Assay for Lipid Storage Modulators in Drosophila S3 Cells;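 as to cell number change: cells counted by Cell Tracker Red CMTPX staining in the red channel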; as to lipid storage change, negative = inhibition: % is scaled to controls: 0 for no effect and ±100 for the full control effect", "conditions": "BODIPY lipid droplet fluorescence, 18-24 h, cells fed with added oleic acid; cell number change: measured here: cell count max response; series mostly up to 46.1 µM", "in_short": "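Drosophila S3 cells got compounds at several concentrations plus oleic acid (400 uM solution). Laser-scanning cytometry with 488 nm excitation read lipid droplets at 500-530 nm and cells at 575-640 nm. Percent activity was relative to 20 uM Triacsin C.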", "units": {"cell number change": "%"}, "values": [{"smiles": "COc1ccc(NC(=O)C2C3C=CC4(O3)C2C(=O)N(CCN2CCCCC2C)C4C(=O)NC2CCCC(C)C2C)cc1", "note": "(centres undefined)", "Potency": "inactive", "cell number change": -11.9}, {"smiles": "O=S(=O)(Nc1cccc(-n2cnnn2)c1)c1ccccc1", "Potency": "inactive", "cell number change": -16.7}, {"smiles": "CCC1(C)CC(CC(=O)O)(c2ccccc2OC)CCO1", "note": "(centres undefined)", "Potency": "29.1 µM (active)", "cell number change": -13.5}, {"smiles": "COc1cc2c(cc1OC)C1O[C@](CCCCN3C(=O)c4ccccc4C3=O)(C2)Oc2c1c(=O)oc1ccc(F)cc21", "cell number change": -5.97, "lipid storage change, negative = inhibition": "16.8% [at 9.22 µM] (inactive)"}, {"smiles": "CN(C)S(=O)(=O)c1cc(NC(=O)COC(=O)CCc2ccccc2)ccc1Cl", "Potency": "inactive", "cell number change": 11.3}, {"smiles": "COc1ccc(CNC(=O)C2CCCN(c3ncnc4c3nc3n4CCCCC3)C2)cc1", "note": "(centres undefined)", "Potency": "inactive", "cell number change": 3.46}, {"smiles": "O=C1NN(c2ccc(Cl)c(Cl)c2)C(=O)/C1=C/c1cccc(OC(=O)c2cccs2)c1", "Potency": "23.1 µM (active)", "cell number change": -11.7}, {"smiles": "COc1cc(NC(=O)C2=CC(c3ccc(C)cc3)=NS(=O)(=O)N2C)cc(OC)c1OC", "Potency": "1.46 µM (active)", "cell number change": -6.34}, {"smiles": "CC(=O)c1c(C)[nH]c(C(=O)Nc2nc(C)cs2)c1C", "Potency": "inactive", "cell number change": -7.81}, {"smiles": "COc1cccc(CN2CCSCC2)c1OC", "Potency": "inactive", "cell number change": 10.1}, {"smiles": "CC(=O)c1ccccn1", "Potency": "inactive", "cell number change": 12.7}, {"smiles": "CC(C)C(=O)Nc1ccc(-c2nc3ncccc3o2)cc1", "Potency": "inactive", "cell number change": 0.493}, {"smiles": "COc1ccc(NC(=O)C2C3C=CC4(O3)C2C(=O)N(CCCN2CCCCC2)C4C(=O)NC2CCCC(C)C2C)cc1", "note": "(centres undefined)", "Potency": "inactive", "cell number change": 20.6}, {"smiles": "CS(=O)(=O)NN1C(=O)c2ccccc2NC1c1c[nH]c2ccccc12", "note": "(centres undefined)", "Potency": "inactive", "cell number change": 15.5}, {"smiles": "Cc1ccccc1-n1ncc2c1CC(C)(C)CC2NC(=O)c1snnc1C", "note": "(centres undefined)", "Potency": "inactive", "cell number change": 7.34}, {"smiles": "Cn1c(N)c(C(=O)/C=C/c2ccccc2)c(=O)[nH]c1=O", "Potency": "inactive", "cell number change": 12.4}, {"smiles": "COc1ccc(CCNC(=O)CCCn2c(=O)c3cccn3c3cccnc32)c(OC)c1", "Potency": "16.4 µM (active)", "cell number change": -19.3}, {"smiles": "CCCN1CCC(NC(=S)Nc2ccc(S(N)(=O)=O)cc2)CC1", "Potency": "inactive", "cell number change": -2.79}, {"smiles": "O=S(=O)(c1ccc(OCc2ccc(Br)cc2)cc1)N1CCOCC1", "Potency": "inactive", "cell number change": -10.6}, {"smiles": "O=c1[nH]c(/C=C/c2ccccc2F)nc2ccccc12", "Potency": "inactive"}, {"smiles": "CNC(=O)/C(C#N)=C/c1c(F)cccc1Cl", "Potency": "10.3 µM (active)", "cell number change": -9.91}, {"smiles": "O=C(Nc1ccccn1)c1ccc(Cl)c(S(=O)(=O)N2CCOCC2)c1", "Potency": "inactive", "cell number change": 13.7}, {"smiles": "COc1ccc(NC(=O)C2CC(c3c(F)cccc3Cl)=NO2)cc1OC", "note": "(centres undefined)", "Potency": "inactive", "cell number change": -11.7}, {"smiles": "COc1cccc(N2CCN(c3ccc4nnc(CCC(=O)Nc5cccc(C(C)=O)c5)n4n3)CC2)c1", "Potency": "inactive", "cell number change": -9.88}, {"smiles": "CC(=O)N1c2ccccc2NC2=C(C(=O)CCC2)C1c1ccc(F)cc1", "note": "(centres undefined)", "Potency": "inactive", "cell number change": 1.82}]}]}
